PubChem BioAssay
Calls of active or inactive are those of the source.

Columns and labels:
[1] = biological target: Albumin (Bos taurus) (UniProt P02769); assay: bovine serum albumin binders on microarray, profiling panel, artefact control for SMM control protein annotation, biochemical, small-molecule microarray, Alexa647 label, 635/667 nm fluorescence (AID 1118); conditions: BSA-A647 binding, fluorescence 635 nm, higher = more signal;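 note: score merges 667 nm emission intensity and signal-to-noise per printed compound spot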
Sequence of Albumin (Bos taurus) (P02769 whole entry, looked up): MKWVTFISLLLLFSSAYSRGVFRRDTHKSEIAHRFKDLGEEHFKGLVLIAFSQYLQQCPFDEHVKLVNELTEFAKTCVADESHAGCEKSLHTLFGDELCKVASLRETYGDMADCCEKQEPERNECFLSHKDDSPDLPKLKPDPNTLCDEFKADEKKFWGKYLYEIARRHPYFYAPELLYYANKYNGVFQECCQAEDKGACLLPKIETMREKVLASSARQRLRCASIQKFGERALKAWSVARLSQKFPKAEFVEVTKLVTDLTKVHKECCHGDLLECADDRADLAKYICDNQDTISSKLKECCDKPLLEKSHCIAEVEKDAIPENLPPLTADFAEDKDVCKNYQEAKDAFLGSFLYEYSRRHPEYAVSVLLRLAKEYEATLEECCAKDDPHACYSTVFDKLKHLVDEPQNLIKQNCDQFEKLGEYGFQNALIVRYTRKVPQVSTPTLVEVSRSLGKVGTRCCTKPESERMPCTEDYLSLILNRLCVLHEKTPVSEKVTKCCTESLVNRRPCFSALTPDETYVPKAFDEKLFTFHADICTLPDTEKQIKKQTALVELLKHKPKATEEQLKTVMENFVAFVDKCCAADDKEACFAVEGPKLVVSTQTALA

[2] = small-molecule microarray binders of probe aXIP, primary screen, biochemical, NeuroSMM set, 635/667 nm fluorescence (AID 1119); conditions: higher = more signal, called active from +8 up or from −8 down;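 note: probe is the protein aXip251-270 applied at 1 µg/mL to compound-printed slides; binding of probe to printed compounds measured as 667 nm fluorescence plus signal to noise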
[3] = small-molecule binders of probe aNOTCH3, primary screen, biochemical, small-molecule microarray, 635/667 nm fluorescence (AID 1120); conditions: higher = more signal;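 note: probe is a biotin-tagged antibody raised against NOTCH3 rather than NOTCH3 protein; score merges spot fluorescence near 667 nm with spot signal to noise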
[4] = small-molecule binders of probe aNOTCH2, primary screen, biochemical, small-molecule microarray, 635/667 nm fluorescence (AID 1121); conditions: higher = more signal;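 note: score merges feature fluorescence read at 667 nm with its signal to noise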
[5] = biological target: Carbonic anhydrase 2 (Homo sapiens) (UniProt P00918); assay: CAII small-molecule binders, profiling panel, biochemical, small-molecule microarray, Alexa647-labelled CAII (AID 1122); conditions: CAII-A647 binding fluorescence, higher = more signal
[6] = COS7 lysate on small-molecule microarray, probe aHis, 635 nm (AID 1123); conditions: COS7 cell lysate, fluorescence, higher = more signal;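 note: z-score combines 667nm fluorescence intensity with signal-to-noise per printed compound spot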
[7] = compound binding in COS7 lysate, probe aLAP1, primary screen, cell lysate, small-molecule microarray (AID 1124); conditions: probe aLAP1, fluorescence, higher = more signal;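 note: lysate comes from COS7 cells expressing LAP1 and is applied at 0.3 µg/mL; score merges spot fluorescence near 667 nm with signal-to-noise over triplicate slides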
[8] = test system: Sam68 (KHDRBS1); assay: Sam68 small-molecule binders, primary screen, biochemical, small-molecule microarray, 635 nm fluorescence (AID 1125); conditions: small-molecule microarray binding, higher = more signal;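 note: score merges 667 nm channel intensity with signal to noise over triplicate slides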
[9] = test system: Chordin-like protein 2 (CHRDL2); assay: CHRDL2 small-molecule binders, primary screen, biochemical, small-molecule microarray, 635 nm fluorescence (AID 1126); conditions: small-molecule microarray binding, fluorescence 635 nm; higher = more signal;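 note: printed compound slides probed with Chrdl2 protein at 4 µg/mL for 1 h at 4 C; score merges 667 nm emission intensity with signal to noise over three replicate slides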
[10] = biological target: Concanavalin-A (Canavalia ensiformis) (UniProt P02866); assay: ConA small-molecule binders, primary screen, artefact control for SMM control protein annotation, biochemical, small-molecule microarray, Alexa647 label, 635 nm (AID 1127); conditions: ConA-A647 binding fluorescence, higher = more signal;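 note: z combines 667 nm emission intensity with signal-to-noise across three replicate slides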
Sequence of Concanavalin-A (Canavalia ensiformis) (P02866 whole entry, looked up): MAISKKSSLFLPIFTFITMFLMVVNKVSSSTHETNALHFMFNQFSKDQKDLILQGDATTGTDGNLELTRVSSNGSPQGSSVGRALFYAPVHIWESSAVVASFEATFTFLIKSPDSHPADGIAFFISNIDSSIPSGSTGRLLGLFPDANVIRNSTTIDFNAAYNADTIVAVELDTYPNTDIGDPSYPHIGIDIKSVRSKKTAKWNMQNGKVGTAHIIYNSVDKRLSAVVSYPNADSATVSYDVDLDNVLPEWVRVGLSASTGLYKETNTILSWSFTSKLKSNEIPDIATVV

[11] = anti-His antibody binders, primary screen, artefact control for SMM control protein annotation, biochemical, small-molecule microarray, 635 nm fluorescence (AID 1128); conditions: anti-His Alexa647 antibody binding, higher = more signal;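 note: score merges feature fluorescence with signal-to-noise for each printed compound spot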
[12] = test system: Human papillomavirus type 1a E7 protein (residues 1-88); assay: HPV1a E7 small-molecule binders, primary screen, biochemical, small-molecule microarray, residues 1-88, 635 nm (AID 1129); conditions: small-molecule microarray binding, fluorescence 635 nm; higher = more signal
[13] = biological target: Focal adhesion kinase 1 (Homo sapiens) (UniProt Q05397); assay: small-molecule microarray binders of FAK, primary screen, biochemical, 635/667 nm fluorescence, BSA, DTT (AID 1130); conditions: PTK2 binding, 635 nm fluorescence, higher = more signal;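 note: composite of spot emission at 667 nm and signal to noise over triplicate slides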
Sequence of Focal adhesion kinase 1 (Homo sapiens) (Q05397 whole entry, looked up): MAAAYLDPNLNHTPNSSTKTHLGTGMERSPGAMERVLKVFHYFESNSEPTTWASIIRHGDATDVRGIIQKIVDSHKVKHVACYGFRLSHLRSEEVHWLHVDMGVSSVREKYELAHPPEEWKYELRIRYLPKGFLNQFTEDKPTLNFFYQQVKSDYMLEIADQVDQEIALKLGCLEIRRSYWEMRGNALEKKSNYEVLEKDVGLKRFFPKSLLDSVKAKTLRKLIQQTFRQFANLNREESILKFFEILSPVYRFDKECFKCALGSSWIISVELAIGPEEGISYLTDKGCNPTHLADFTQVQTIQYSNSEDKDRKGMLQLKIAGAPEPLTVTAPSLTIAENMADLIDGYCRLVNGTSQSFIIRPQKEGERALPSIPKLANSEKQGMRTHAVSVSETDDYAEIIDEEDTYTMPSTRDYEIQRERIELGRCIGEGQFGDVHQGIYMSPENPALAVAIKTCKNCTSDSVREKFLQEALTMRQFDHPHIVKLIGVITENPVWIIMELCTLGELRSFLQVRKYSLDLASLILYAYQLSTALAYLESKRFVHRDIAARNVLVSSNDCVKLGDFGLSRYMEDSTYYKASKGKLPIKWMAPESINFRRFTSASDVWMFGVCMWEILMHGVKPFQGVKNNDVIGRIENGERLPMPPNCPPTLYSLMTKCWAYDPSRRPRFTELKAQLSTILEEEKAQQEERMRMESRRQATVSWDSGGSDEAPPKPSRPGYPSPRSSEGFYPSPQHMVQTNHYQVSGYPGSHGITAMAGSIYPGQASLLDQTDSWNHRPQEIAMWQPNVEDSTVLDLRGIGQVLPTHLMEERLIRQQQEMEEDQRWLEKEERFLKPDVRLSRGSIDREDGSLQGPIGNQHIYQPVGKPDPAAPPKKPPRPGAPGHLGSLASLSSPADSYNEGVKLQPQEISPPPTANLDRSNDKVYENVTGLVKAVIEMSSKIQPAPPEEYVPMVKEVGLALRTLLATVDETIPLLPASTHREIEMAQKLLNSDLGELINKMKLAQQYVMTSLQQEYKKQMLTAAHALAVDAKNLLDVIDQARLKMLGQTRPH

[14] = test system: Fibrinogen (Alexa647-labelled); assay: fibrinogen binders on compound microarrays, profiling panel, artefact control for SMM control-protein annotation, biochemical, small-molecule microarray, 635/667 nm fluorescence (AID 1131); conditions: fibrinogen-A647 binding fluorescence, higher = more signal;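 note: z-score merges 667 nm fluorescence with per-spot signal-to-noise over triplicate slides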
[15] = biological target: Follistatin (Homo sapiens) (UniProt P19883); assay: follistatin binders on small-molecule microarrays, primary screen, biochemical, small-molecule microarray, 635/667 nm fluorescence (AID 1132); conditions: FST binding, 635 nm fluorescence, higher = more signal
Sequence of Follistatin (Homo sapiens) (P19883 whole entry, looked up): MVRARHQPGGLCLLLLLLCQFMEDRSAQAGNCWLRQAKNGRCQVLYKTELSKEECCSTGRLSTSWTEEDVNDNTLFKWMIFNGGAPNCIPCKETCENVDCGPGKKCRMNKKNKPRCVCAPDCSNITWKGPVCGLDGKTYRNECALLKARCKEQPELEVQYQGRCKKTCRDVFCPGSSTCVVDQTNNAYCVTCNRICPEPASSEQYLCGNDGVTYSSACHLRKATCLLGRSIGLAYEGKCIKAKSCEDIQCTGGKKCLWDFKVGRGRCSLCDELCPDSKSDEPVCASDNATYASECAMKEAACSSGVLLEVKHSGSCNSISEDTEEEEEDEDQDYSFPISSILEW

[16] = biological target: Fibroblast growth factor 2 (Homo sapiens) (UniProt P09038); assay: FGF2 binders on small-molecule microarrays, primary screen, biochemical, small-molecule microarray, 635/667 nm fluorescence (AID 1133); conditions: small-molecule microarray binding, FGF2, fluorescence 635/667; higher = more signal
Sequence of Fibroblast growth factor 2 (Homo sapiens) (P09038 whole entry, looked up): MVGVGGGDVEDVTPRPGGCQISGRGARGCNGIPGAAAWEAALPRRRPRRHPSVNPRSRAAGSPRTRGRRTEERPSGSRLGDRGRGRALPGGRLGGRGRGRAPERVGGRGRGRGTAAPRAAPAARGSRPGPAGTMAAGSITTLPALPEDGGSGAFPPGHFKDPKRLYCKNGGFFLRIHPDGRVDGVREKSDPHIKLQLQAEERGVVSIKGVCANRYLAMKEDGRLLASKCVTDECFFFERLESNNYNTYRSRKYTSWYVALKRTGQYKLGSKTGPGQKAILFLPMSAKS

[17] = mitochondrial membrane potential change in A549 cells, profiling panel, cell-based, JC-1 fluorescence, basal, 24 h, 100 nL (AID 1138); conditions: higher = more signal;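 note: A549 lung adenocarcinoma cells under basal conditions with no added stimulus; test concentration not given here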
[18] = test system: Lefty1; assay: Lefty1 binders on small-molecule microarrays, primary screen, biochemical, small-molecule microarray, 635/667 nm fluorescence (AID 1139); conditions: small-molecule microarray binding, fluorescence 635/667; higher = more signal
[19] = test system: wheat germ agglutinin (Triticum aestivum), Alexa647-labelled; assay: wheat germ agglutinin binders on compound microarrays, profiling panel, artefact control for SMM control-protein annotation, biochemical, small-molecule microarray, 635/667 nm fluorescence (AID 1140); conditions: WGA-A647 binding, 635 nm fluorescence, higher = more signal;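 note: score merges 667 nm feature emission with signal to noise over triplicate slides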
[20] = biological target: Luciferin 4-monooxygenase (Photinus pyralis) (UniProt P08659); assay: firefly luciferase enzyme inhibitors, primary screen, biochemical, luminescence, purified enzyme, 2006 set (AID 1141); conditions: SteadyGlo luminescence, 30 min, higher = more signal, called active from +8 up or from −8 down;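 note: cell-free assay with purified firefly luciferase at 100 ng per well in PBS; test concentration not given here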
Sequence of Luciferin 4-monooxygenase (Photinus pyralis) (P08659 whole entry, looked up): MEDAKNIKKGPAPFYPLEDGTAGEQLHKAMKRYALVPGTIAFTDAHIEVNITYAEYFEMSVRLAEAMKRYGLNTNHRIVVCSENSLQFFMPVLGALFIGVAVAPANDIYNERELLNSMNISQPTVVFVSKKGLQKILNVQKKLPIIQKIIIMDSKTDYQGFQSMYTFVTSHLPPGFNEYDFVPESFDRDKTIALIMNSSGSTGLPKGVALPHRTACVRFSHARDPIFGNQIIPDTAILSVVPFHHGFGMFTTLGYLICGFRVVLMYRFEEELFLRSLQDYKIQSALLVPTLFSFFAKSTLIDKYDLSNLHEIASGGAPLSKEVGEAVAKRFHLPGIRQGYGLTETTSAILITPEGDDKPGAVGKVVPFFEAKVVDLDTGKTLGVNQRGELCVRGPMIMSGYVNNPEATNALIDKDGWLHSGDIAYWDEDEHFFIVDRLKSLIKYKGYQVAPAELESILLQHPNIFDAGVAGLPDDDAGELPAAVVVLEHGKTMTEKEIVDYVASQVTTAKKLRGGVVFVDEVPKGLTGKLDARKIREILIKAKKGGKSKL

Row | Structure (SMILES) | composite z-score [1] | composite Z-score [2] | composite z-score [3] | composite z-score [4] | composite z-score [5] | composite z-score [6] | composite z-score [7] | composite z-score [8] | composite z-score [9] | composite z-score [10] | composite z-score [11] | composite z-score [12] | composite z-score [13] | composite z-score [14] | composite z-score [15] | composite z-score [16] | z-score [17] | composite z-score [18] | composite z-score [19] | z-score [20]
1 | CC(C)CON=C1C[C@@H](O)[C@@H](O)[C@@H]2[C@@H]3C(=O)N(c4ccc(F)cc4F)C(=O)[C@@H]3CC[C@H]12 | 0.541 | 0.109 (inactive) | -0.122 | -0.17 | 0.501 | 0.602 | 0.311 | 1.28 | 0.554 | 0.303 | 0.686 | 1.11 | 0.436 | 0.424 | 0.714 | 0.375 | -0.229 | 1.13 | 0.221 | 0.819 (inactive)
2 | CC(CCC(=O)OC[C@H]1O[C@H](C#Cc2ccccc2)C=C[C@@H]1Oc1ccc(C)cc1)=NO[C@H](C)c1cn([C@H](CO)Cc2ccccc2)nn1 | 0.276 | 0.392 (inactive) | -0.0847 | -0.0966 | -0.0419 | 0.757 | 0.0395 | 1.12 | 0.569 | 0.79 | 0.126 | 0.921 | 0.648 | 0.856 | 0.6 | 0.52 | 0.6 | 0.724 | 0.442 | -0.085 (inactive)
3 | C=CC[C@@H]1C=C[C@H](ON=C(C)CCC(=O)OC[C@H]2O[C@H](C#Cc3ccccc3)C=C[C@@H]2Oc2ccc(C)cc2)[C@@H](CO)O1 | 0.791 | 0.153 (inactive) | -0.0898 | -0.101 | 0.286 | 1.23 | 0.441 | 1.29 | 0.126 | 1.13 | -0.443 | 0.828 | -0.0073 | 0.955 | 0.656 | 0.42 | -0.0271 | 0.842 | -0.0056 | 0.666 (inactive)
4 | CC(=O)Nc1ccc([C@@H]2N[C@H](C(=O)O)CC[C@H]2C)cc1 | 0.0499 | 0.237 (inactive) | -0.132 | -0.203 | -0.172 | -0.0725 | 0.0356 | 0.22 | 0.65 | 0.36 | 0.328 | 0.557 | 1.12 | 0.669 | 0.205 | 0.284 | 2.05 | 0.701 | -0.11 | -1.38 (inactive)
5 | COc1ccc(COC(=O)NN=C2C[C@@H](O)[C@@H](O)[C@@H]3[C@@H]4C(=O)N(c5cccc(Oc6ccccc6)c5)C(=O)[C@@H]4CC[C@@H]23)cc1 | 0.267 | 0.807 (inactive) | 0.123 | -0.149 | 0.0806 | 0.303 | -0.116 | -0.456 | -0.424 | -0.337 | 0.177 | -0.181 | -0.0032 | 0.238 | -0.823 | -0.415 | -0.201 | -0.282 | 0.485 | 0.891 (inactive)
6 | CCOC(=O)NN=C1C[C@@H](O)[C@@H](O)[C@@H]2[C@@H]3C(=O)N(Cc4ccc5c(c4)OCO5)C(=O)[C@@H]3CC[C@H]12 | 0.717 | -0.0189 (inactive) | -0.0629 | -0.14 | 0.347 | 0.926 | -0.387 | 0.364 | -0.121 | -1.27 | -0.0164 | 0.117 | -0.243 | 0.785 | -0.176 | -0.289 | 0.0318 | 0.285 | 0.559 | 1.12 (inactive)
